Screening results: PubChem BioAssay, several laboratories
This is a sample that favours compounds with a hit; in the whole collection about 4.6% have one here.
TIM10 inh: inhibits growth of TIM10 yeast strain; actives 1.4% (n = 330,000); inhibition, % at 10 µM; S. cerevisiae TIM10 strain growth, BacTiter-Glo luminescence, 24 h; AID 463195;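 active means inhibition of 40% or more at the single tested concentration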;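 further: wild-type TIM10 isogenic control strain grown at permissive 25 °C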
PfHsp90 yeast 2: growth inhibition of yeast expressing Plasmodium Hsp90 | inhibition, % at 9.4 µM | AID 504621 | actives 0.32% (n = 310,000) | S. cerevisiae expressing PfHsp90, BacTiter-Glo ATP, 48 h; yeast lacking PDR1 and PDR3 efflux regulators;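 active means every replicate shows inhibition above about 80%, whatever the replicate mean, limit read from the data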;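 further: 0% = DMSO neutral controls and 100% = 20 µM radicicol positive controls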
tim10-1 inh: growth inhibitors of tim10-1 mutant yeast | actives 2.2% (n = 330,000) | S. cerevisiae tim10-1 ts strain growth, BacTiter-Glo, 24 h | inhibition, % at 20 µM;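 active means inhibition of at least 40%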;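 further: mutant grown at 25 °C; 0% = DMSO wells with yeast and 100% = wells holding no yeast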
SKKanGAS inh: SKKanGAS growth inhibition; S. pyogenes SKKanGAS, kanamycin growth, BacTiter-Glo, 6 h; inhibition, % at 7.5 µM; actives 1.3% (n = 300,000); AID 1662;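 active means mean replicate score, as percent of positive control median, at least 50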;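 further: strain carries kanamycin resistance gene driven by streptokinase promoter and grows in 40 µg/ml kanamycin; loss of luminescence reflects streptokinase promoter inhibition or plain growth inhibition; 0% = median of DMSO wells and 100% = positive control at its reference dose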
tim23-1 inh: growth inhibitors of tim23-1 mutant yeast | S. cerevisiae tim23-1 growth, BacTiter-Glo luminescence, 24 h | inhibition, % at 20 µM | actives 1.3% (n = 330,000);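 active means growth inhibition of the mutant yeast at or above 50%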;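 further: temperature-sensitive mutant grown at 25 °C; plate controls were DMSO-treated mutant yeast for no effect and medium wells lacking yeast for full effect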
V-ATPase pHluor: alters yeast V-ATPase proton transport | S. cerevisiae, pHLuorin cytosolic pH fluorescence | response, % at 10 µM | actives 0.37% (n = 350,000); in the data active means response mostly above about 7.3%, no sharp cut-off; inactive means mostly below about 5.4%; further: actives read high
tim10-1 confirm: confirmation of tim10-1 mutant yeast growth inhibitors; AID 463213; inhibition, % at 20 µM; shares compounds with tim10-1 inh; actives 56% (n = 7,400); S. cerevisiae tim10-1 ts strain growth, BacTiter-Glo, 24 h;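 active means inhibition of yeast growth at or above a set limit in either of two repeat tests at 20 µM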;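 further: tim10-1 mutant grown at permissive 25 °C to find synthetic lethal compounds; 0% = DMSO yeast wells and 100% = medium wells without yeast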
TIM10 conf: TIM10 yeast growth inhibition, confirmed; shares compounds with TIM10 inh; S. cerevisiae tim10 strain growth, BacTiter-Glo luminescence, 24 h; inhibition, % at 10 µM; actives 63% (n = 4,600); AID 463215;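 active means inhibition of yeast growth at or above a set limit in either of two replicates at 10 µM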;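 further: this counterscreen used the strain with wild-type TIM10; 0% = yeast with DMSO and 100% = medium wells lacking yeast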
Starred values were filed as active, the others as inactive; ? = inconclusive; . = no result shown.

SMILES	TIM10 inh	PfHsp90 yeast 2	tim10-1 inh	SKKanGAS inh	tim23-1 inh	V-ATPase pHluor	tim10-1 confirm	TIM10 conf
CCc1n[nH]c(=S)n1/N=C/c1ccc(N(CC)CC)cc1	45.0*	-2.4	42.3*	-8.5	18.5	8.1	11.2	22.8
Cc1ccc(S(=O)(=O)NCC2(c3ccccc3)CCN(C)CC2)cc1	-3.6	8.6	13.1	2.7	5.3	8.5	.	.
COc1cc(/C=C(/C#N)c2ccc(F)cc2)ccc1Oc1ccc([N+](=O)[O-])cn1	-10.7	4.2	12.8	7.0	6.2	-2.1	.	.
CCOc1ccc(NC(=O)COC(=O)C2C3CC4OC(=O)C2C4C3)cc1 (stereo not drawn)	-4.4	23.5	12.1	-3.4	11.5	-1.9	.	.
CCC(=O)N1CCc2cc(S(=O)(=O)N3CCN(c4ccccn4)CC3)ccc21	43.8*	-3.2	42.8*	3.1	22.6	3.6	37.2*	1.8
COc1ccccc1OCC(=O)N/N=C/C=C/c1ccc([N+](=O)[O-])o1	47.7*	-0.5	67.0*	-18.5	46.4	-2.4	83.7*	50.8*
CCOC(=O)N1CCN(C2CCCN(C(=O)c3ccccc3N(C)C)C2)CC1 (stereo not drawn)	-2.9	-12.8	18.4	2.5	5.6	-4.8	.	.
CCOc1ccc(N2C(=O)CC(N)C2=O)cc1 (stereo not drawn)	71.7*	-18.6	72.5*	.	40.3	4.2	68.8*	70.3*
O=C(/C=C/c1ccc(N2CCC(c3ccccc3)=N2)cc1)c1ccccc1	43.5*	.	41.3*	-5.1	11.8	.	25.1	24.5
Brc1cccc(-c2cnco2)c1	-7.4	-0.7	5.4	-4.0	21.4	-1.3	.	.
CCCCCCN(C(=O)CCCCCN1C(=O)NC(c2ccc(-c3ccccc3)cc2)C(C(=O)OCc2ccccc2)=C1C)C(C(=O)NCCCC)c1ccc(O)c(C(=O)OC)c1 (stereo not drawn)	-4.3	.	-13.9	9.2	-8.3	.	.	.
O=C(NC(=S)NCCC1=CCCCC1)c1ccccc1Br	45.7*	-56.6	43.5*	?	33.5	-1.1	31.0*	41.1*
O=c1oc2ccccc2c(O)c1/C=C1\C=Nc2ccccc21	68.9*	-52.3	64.6*	-0.3	-3.5	9.3	71.5*	-6.7
COc1ccc(N2CCN(C(=O)c3ccc4nc(N5CCCCC5)sc4c3)CC2)cc1	40.1*	-4.6	43.5*	2.6	37.5	0.9	33.9*	33.1*
Cc1cccc(NC(=S)NC(=O)C2CC2)c1	15.9	-12.6	22.2	1.8	37.2	3.5	.	.
C=CCc1cccc(/C=N/NC(=O)CNc2ccccc2OC)c1O	96.7*	-17.9	47.0*	5.7	24.9	-4.9	29.8	46.8*
CC(C1CC1)N(Cc1ccccc1)C(=S)Nc1cccc(C(F)(F)F)c1 (stereo not drawn)	52.6*	-49.5	49.0*	-1.2	46.7	1.9	48.1*	-0.1
CCCCc1ccc(NC(=S)NCc2cccs2)cc1	40.4*	.	46.2*	9.5	40.1	5.6	42.6*	34.6*
Cc1nccn1-c1cc(C(C)(C)C)nc2c(-c3ccccc3)cnn12	53.8*	-2.4	50.4*	-7.2	49.9	-3.2	48.1*	54.7*
Cc1ccc2c(c1)/C(=N/OS(=O)(=O)c1ccccc1)CCS2	8.9	.	27.8	6.0	1.9	0.2	.	.
COc1ccc(-c2cc(C(=O)N3CCN(C(c4ccccc4)c4ccccc4)CC3)no2)cc1	69.3*	-9.1	59.2*	-1.5	37.5	-1.2	62.6*	54.5*
COc1ccc(C(=O)/C(=C\c2ccco2)N2C=CC=CC2=C(C#N)C#N)cc1	59.5*	13.0	52.5*	-0.1	31.0	-3.9	40.8*	52.8*
O=C(OCN1C(=O)c2ccccc2C1=O)C1CCCCC1	2.5	0.8	22.6	0.5	10.4	-4.1	.	.
CC(C1CC1)N(Cc1ccccc1)C(=S)Nc1ccccc1 (stereo not drawn)	41.8*	21.6	42.4*	-11.0	36.0	6.0	30.0	39.8*
CC1CCN(c2ccccc2NC(=S)NC(=O)c2cccs2)CC1	48.2*	-10.5	48.9*	87.4*	40.8	-0.8	33.9*	37.6*
